Tau fluor counter: counter-screen for tau fibril formation inhibitors; 280,000 tested, 0.93% active; tau K18 P301L Alexa594 fluorescence, heparin fibrillization; Potency, µM (doses to about 57.7 µM), without a hit: at the top dose activity change, negative = decrease; further: potency means the concentration at half of the fitted maximal effect; nearly all actives have a fitted effect of over 55% in size
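Human tau K18 P301L (15 uM unlabeled, 0.24 uM Alexa 594-labeled) in 100 mM sodium acetate pH 7 with 20 uM heparin, 6 hr at 37 C. ThT 30 uM added, 1 hr ambient; Alexa 594 FP and total fluorescence read at 555/632 nm.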
TRb SRC2 PPI: TRbeta-SRC2 interaction inhibition. P10828. TRbeta-SRC2 peptide binding, fluorescence polarization; receptor liganded with 1 µM T3. Potency, µM (doses to about 106 µM), without a hit: top-dose activity change, negative = inhibition, most hits filed as inhibitors. 280,000 tested, 0.065% active;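 further: potency means the concentration at half of the fitted maximal effect; plate controls were bound peptide for no effect and peptide without receptor for full effect; nearly all actives have a fitted effect of over 50% in size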
Target sequence (P10828 whole entry, looked up): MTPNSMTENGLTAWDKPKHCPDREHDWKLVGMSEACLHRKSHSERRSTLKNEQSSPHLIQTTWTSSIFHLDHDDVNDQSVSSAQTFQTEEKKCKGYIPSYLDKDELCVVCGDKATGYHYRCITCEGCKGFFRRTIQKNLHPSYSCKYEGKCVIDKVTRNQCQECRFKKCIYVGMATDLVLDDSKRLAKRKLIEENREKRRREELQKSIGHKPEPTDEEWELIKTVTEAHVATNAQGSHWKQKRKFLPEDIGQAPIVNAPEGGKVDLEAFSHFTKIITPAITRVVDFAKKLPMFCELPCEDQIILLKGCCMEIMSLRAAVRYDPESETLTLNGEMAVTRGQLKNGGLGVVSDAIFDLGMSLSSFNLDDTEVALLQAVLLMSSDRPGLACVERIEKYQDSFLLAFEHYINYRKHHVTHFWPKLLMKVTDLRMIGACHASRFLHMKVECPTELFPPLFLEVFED
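Polarization signal, normalized between peptide-alone and full complex controls, measured compound effects on T3-liganded human TRb LBD (0.6 uM) binding 20 nM Texas Red SRC2 peptide after 5 hr.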
Tau ThT inhib: inhibitors of human tau fibril formation, thioflavin T binding; recombinant tau K18 P301L (four-repeat tau fragment), heparin-induced fibrillization, ThT fluorescence; 270,000 tested, 2.1% active; P10636; AID 1460; Potency, µM (top dose mostly 57.4 µM), for inactives: at the highest dose activity, negative = inhibition, most hits filed as inhibitors; further: potency means the concentration at half of the fitted maximal effect; nearly all actives have a fitted effect of over 55% in size
Target sequence (P10636 561-689 P618L limits assumed): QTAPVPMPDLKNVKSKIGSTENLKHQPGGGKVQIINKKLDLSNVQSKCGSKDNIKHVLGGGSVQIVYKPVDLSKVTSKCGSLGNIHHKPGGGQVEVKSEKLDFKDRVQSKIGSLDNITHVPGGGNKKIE
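K18 P301L tau (15 uM + 0.24 uM Alexa 594-tagged), heparin 20 uM, NaOAc pH 7, 6 h 37 C; ThT 30 uM, 1 h RT, ex 450/em 510 nm.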
PNC assembly inh: perinucleolar compartment assembly inhibition; PC3M PTB-GFP, PNC prevalence imaging, 16 h; hits give low values; activity change (PNC), negative = inhibition, % at 10 µM; 140,000 tested, 3.1% active; AID 2417;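 active means readout at or below -70, meaning at least 70% loss of cells showing the perinucleolar compartment, a nuclear body marking cancer cells; inconclusive means readout between -30 and a set limit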;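 further: plate controls were DMSO wells for no effect and camptothecin positive control wells for full effect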
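Read-out is percentage of cells bearing a perinucleolar compartment, from automated 20x imaging of fixed, Hoechst-stained PC3M PTB-GFP cells. Cells were seeded 4 h, then exposed 16 h to compound (23 nl of library stock) in duplicate plates.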
TexasRed fluor: alters Texas Red total fluorescence, flagging assay interference; TRb/SRC2 Texas Red total fluorescence interference; Potency, µM (series often up to 106 µM), for inactives: at the highest dose fluorescence change, negative = quenching; 280,000 tested, 0.29% active; active means well fitted curve in either direction with a large enough effect; inconclusive means small, poorly fitted or top-dose-only effect; further: potency means the concentration at half of the fitted maximal effect
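Human TRb ligand-binding domain at 0.6 uM with 20 nM Texas Red SRC2 peptide in Tris buffer containing 1 uM T3 and 5% DMSO, incubated with compound 5 h at ambient temperature. Total fluorescence (555/632 nm) calculated as parallel + 2 × perpendicular.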
Tau fibril FP: inhibitors of human tau fibril formation | AID 1468 | P10636 | 280,000 tested, 0.39% active | Potency, µM (top dose mostly 57.7 µM), without a hit: at the top dose activity, negative = inhibition, actives largely listed as inhibitors | K18 P301L tau heparin fibrillization, Alexa594 FP, 6 h; further: potency means the concentration at half of the fitted maximal effect; nearly all actives have a fitted effect of over 55% in size
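Compound effects on tau fibrillization are measured by Alexa 594 fluorescence polarization (ex 555, em 632 nm). K18 P301L tau is used at 15 uM with 0.24 uM labeled tracer, and 20 uM heparin induces aggregation over 6 hr at 37 C.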
An asterisk follows results filed as active; ? = inconclusive; nt = no result shown; [ ] = another dose, or the depositor's remark. Sampled rows, rich in hits. Any-hit rate of the full collection: about 4.6%. Unless noted, the call rests on the fitted dose curve; in most records, active means well fitted curve in the direction sought with a large enough effect; inconclusive means small, poorly fitted or top-dose-only effect, or another doubt; inactive means no such curve, though single readings can be large; an effect the other way counts as inactive or inconclusive. Unless noted, on the % scale 0 is the no-effect control and ±100 the full control effect.

SMILES | Tau fluor counter | TRb SRC2 PPI | Tau ThT inhib | PNC assembly inh | TexasRed fluor | Tau fibril FP
Cc1cc(NC(=O)CSc2nc3ccccc3n2CC(=O)N2CCC(C)CC2)no1 | -2% | -22% | 3% | 33 | 3% | -4%
CCc1ncc(C(O)c2cccc3ccccc23)n1C (stereo not given) | 4% | 6% | 1% | -26 | 1% | -2%
O=C(CCCOc1ccc(Cl)cc1)N1CCCCC1 | 3% | -15% | -5% | -8 | 3% | 1%
Nc1nc(N)c(N=Nc2ccc(C(=O)O)cc2)c(N)n1 | -10% | -1% | 14µM* | nt | -5% | 4%
COc1cc(C2Nc3cccc4cccc(c34)N2)cc(OC)c1O | 4.5µM*[quencher] | -6% | 16µM* | -15 | 0% | ?
CCCCC(=O)Nc1sc(C(=O)N(CC)CC)c(C)c1C(=O)OC | -9% | -1% | ? | -100* | -3% | -6%
O=C(NNc1ccc(Cl)nn1)c1ccc(Cl)cc1 | 12% | 1% | 8% | 38 | 0% | 2%
CNc1ccc(Br)cc(C(=O)/C=C/c2cc(OC)ccc2OC)c1=O | ? | -18% | 10µM* | 18 | 2% | ?
COc1ccc(-c2noc(CN(C(=O)C(C)Oc3ccc(C)cc3)C(C)C)n2)cc1 (stereo not given) | -20% | 7% | -17% | nt | -3% | 2%
Cc1cc(C)nc(Nc2nc3ccccc3[nH]2)n1 | -4% | -16% | ? | ? | 3% | 3%
CC(=O)Nc1nonc1NC(=O)CSC1=NCCS1 | -8% | -27% | -17% | ? | -2% | -3%
CCCn1cc(S(=O)(=O)c2ccccc2)c(=O)c2cc(F)c(N3CCCC3)cc21 | 12% | -1% | 0% | nt | -7% | 3%
N#CC(c1ccc(O)cc1)N1CCOCC1 (stereo not given) | -2% | -6% | -5% | -103* | -1% | -6%
CN(C)CCCNC(=O)COc1ccc(Br)cc1Cl | 0% | -4% | -3% | -87* | -2% | -3%
COc1ccccc1Nc1c2c(nc3ccc(NC(=O)c4ccc(OC)c(OC)c4)cc13)CCCC2 | ? | 0% | 25µM* | nt | -2% | -17%
Cc1cc(N)ccc1-n1c(C)ccc1C | -29% | 7.9µM* | 14µM* | -28 | 13µM*[fluorescent] | ?
CC(=O)c1ccc(NS(=O)(=O)c2ccc3[nH]c4c(c3c2)CCCC4)cc1 | 8.9µM*[quencher] | 4% | 11% | nt | 9% | -7%
CCCN(C(=O)CSc1nnc(-c2ccoc2C)n1N)C1CCS(=O)(=O)C1 (stereo not given) | 7% | 2% | 0% | ? | -1% | 14%
O=C(c1ccccc1Br)N1CCC(c2nc3ccccc3o2)CC1 | -3% | 1% | -1% | nt | -4% | 5%
COc1ccccc1Nc1nc2ccccc2n1C | -7% | -5% | -16% | ? | -6% | -6%
CCC(=O)N/N=C/c1ccc(-c2ccc([N+](=O)[O-])cc2)o1 | -28% | -3% | 7.9µM* | nt | -9% | 2%
CCOC(=O)C1=C(c2ccccc2)NC(=S)NC1c1cccc([N+](=O)[O-])c1 (stereo not given) | -14% | 7% | -7% | -20 | 0% | 2%
CN1/C(=C\C(=S)NC(=O)c2ccc([N+](=O)[O-])cc2)C(C)(C)c2ccccc21 | -3% | 10% | ? | -10 | 6% | 3%
CCOc1ccc(CNC(=O)C(CC)n2nc(C)n3c(cc4occc43)c2=O)cc1OC (stereo not given) | 0% | -1% | -8% | -89* | -1% | -1%
Cc1ccc(NC(=S)N/N=C/c2ccc([N+](=O)[O-])s2)cc1 | 16µM*[quencher] | -4% | 5µM* | 35 | -3% | ?
SMILES | Tau fluor counter | TRb SRC2 PPI | Tau ThT inhib | PNC assembly inh | TexasRed fluor | Tau fibril FP
Cn1c(=O)n(C)c2cc(N3CCOCC3)c(NS(=O)(=O)c3ccc(Cl)cc3)cc21 | -15% | 2% | -11% | nt | -1% | -4%
CCN(c1ccccc1)S(=O)(=O)c1ccc2[nH]cc(C(=O)NCCOC)c(=O)c2c1 | -15% | -13% | 8% | 36 | 2% | ?
O=C1NC(=O)C(c2ccccc2[N+](=O)[O-])=C1Nc1ccc(O)c(Cl)c1 | ? | 2% | 7.9µM* | nt | -21% | ?
NC(=O)CSc1cn(CCNC(=O)c2cccs2)c2ccccc12 | -9% | -4% | -17% | nt | -5% | -8%
Brc1ccc(-c2csc(Nc3nc(-c4ccc(Br)cc4)cs3)n2)cc1 | 8.9µM*[quencher] | -7% | ? | nt | -1% | 2%
O=C(/C=C/c1ccccc1)NC(=O)c1ccccc1O | ? | 3% | ? | nt | -2% | 5%
CCOc1ccc(C2CC(=O)NC(NC(=O)c3ccc(C)cc3)=N2)cc1 (stereo not given) | -1% | 3% | -1% | nt | -19% | 3%
O=C(/C=C/c1cccc(F)c1)N1CCN(c2ccccn2)CC1 | -8% | 9% | -5% | nt | 1% | 2%
O=C(Nc1ccccc1C(=O)N/N=C/c1ccco1)c1ccc(F)cc1 | ? | 2% | -13% | -86* | -1% | -3%
COc1ccccc1C(=O)Nc1ccccc1OCc1cc(=O)n2ccccc2n1 | -18% | 4% | -7% | nt | 1% | -14%
Cc1ccc(C(=O)NNC(=O)c2cc(OCC(F)(F)F)ccc2OCC(F)(F)F)cc1 | -11% | -4% | -11% | -22 | -2% | 10%
COc1ccc(-c2csc(Nc3ccc(S(N)(=O)=O)cc3)n2)cc1 | 13µM*[quencher] | 2% | ? | -13 | -4% | ?
CCOC(=O)C1CCN(S(=O)(=O)c2ccc(-n3cnnn3)c(C)c2)CC1 | -3% | -22% | -3% | -100* | 2% | 8%
Cc1cccc(NC(=O)CSc2ncnc3c2oc2ccccc23)c1 | ? | -5% | -17% | 2 | -2% | -10%
CC(=O)c1cccc(N(CC(=O)NCC2CCCO2)C(=O)CCC(=O)Nc2cc(C)on2)c1 (stereo not given) | -14% | 0% | -15% | -100* | 0% | -7%
CCOC(=O)c1c(NC(=O)CSc2c[nH]c3ccccc23)sc2c1CCC2 | 10µM*[quencher] | 5% | -7% | 64 | -1% | ?
Cc1ccc(CN2C(=O)c3ccccc3CC2(C)C(=O)NC2CCCCC2)cc1 (stereo not given) | -15% | 3% | -11% | nt | ? | -6%
O=C(C1=C(O)C(=O)N(c2ncccn2)C1c1ccc(Cl)c(Cl)c1)c1ccco1 (stereo not given) | ? | -4% | 18µM* | ? | -1% | ?
O=C1N=C(N2CCN(c3ccccc3)CC2)S/C1=C\c1ccco1 | -18% | 4% | 14µM* | nt | -14% | -9%
COc1cc(OC)c(NC(=O)N2CCN3CCCCC3C2)cc1Cl (stereo not given) | 2% | 4% | 4% | nt | -2% | 1%

High-throughput results: PubChem, National Center for Advancing Translational Sciences (NCATS)
